Rows were chosen to be rich in hits. Some 2% of all compounds tested hit in one or more screens of this group.
Arbovirus inh = antivirals against arbovirus infection; AID 1251; actives 0.37% (n = 200,000); arbovirus infection cell-based antiviral screen; inhibition, % at 10 µM; in the data active means inhibition above about 30%
PKD1 kinase inh = PKD1 (human) kinase inhibition; Q15139; PKD1 kinase fluorescence polarization assay; inhibition, % (test concentration not listed); actives 0.056% (n = 200,000); AID 797; in the data active means inhibition above about 50%
Efa HMGR inh = blocks class II HMG-CoA reductase of Enterococcus faecalis; actives 0.41% (n = 190,000); inhibition, % at 10 µM; purified E. faecalis HMGR, NADPH absorbance 340 nm kinetic;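 active means inhibition above a set limit, the median over all tested compounds plus 3 SD, cut at about 9.5% in these data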;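 further: enzyme runs in reverse so mevalonate oxidation gives rising NADPH absorbance; 0% = complete reaction with DMSO and 100% = background rate lacking mevalonate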
Hsp70 act = switches on Hsp70 transcription; actives 0.04% (n = 200,000); HeLa Hsp70 promoter luciferase reporter, luminescence; scaled: vehicle 0, proteasome-inhibitor control 100%; activation, % at 10 µM;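 active means activation above the mean across all tested compounds plus 3 SD, cutoff set per campaign, cut at about 5.5% in these data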;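 further: 100% = MG132 at 30 µM as the positive control and 0% = DMSO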
Wee1 stabilizer = inhibitors of human Wee1 degradation; actives 1.2% (n = 220,000); AID 1321; P30291; HeLa Luc-Wee1K328M stability, luciferase luminescence; 100% = proteasome inhibitor MG132 effect; reporter increase, % at 5 µM;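 active means activation above the mean of all tested compounds plus 3 SD, set per screening run, cut at about 8.8% in these data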;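 further: cells exposed to compound for 20 h before luminescence read; 0% = DMSO alone and 100% = MG132 at 30 µM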
Target sequence (P30291 whole entry K328M): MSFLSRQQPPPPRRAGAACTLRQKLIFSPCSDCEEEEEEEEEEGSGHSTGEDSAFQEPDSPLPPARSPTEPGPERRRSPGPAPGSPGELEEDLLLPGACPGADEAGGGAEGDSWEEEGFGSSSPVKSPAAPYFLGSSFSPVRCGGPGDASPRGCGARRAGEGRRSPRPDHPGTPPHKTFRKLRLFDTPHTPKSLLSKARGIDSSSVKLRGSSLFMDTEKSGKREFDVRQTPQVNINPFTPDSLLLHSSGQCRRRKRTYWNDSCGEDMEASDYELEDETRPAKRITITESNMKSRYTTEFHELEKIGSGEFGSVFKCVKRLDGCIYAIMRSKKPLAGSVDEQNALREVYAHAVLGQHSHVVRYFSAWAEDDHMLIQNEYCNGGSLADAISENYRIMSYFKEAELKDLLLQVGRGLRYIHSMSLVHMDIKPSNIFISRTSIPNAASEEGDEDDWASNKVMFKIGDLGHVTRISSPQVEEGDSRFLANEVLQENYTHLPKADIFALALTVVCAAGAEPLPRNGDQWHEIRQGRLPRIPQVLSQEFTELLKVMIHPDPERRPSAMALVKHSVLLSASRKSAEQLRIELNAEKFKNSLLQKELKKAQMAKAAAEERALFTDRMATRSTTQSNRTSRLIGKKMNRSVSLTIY
Numbers without * were called inactive; / = not tested or not shown; ! = not confirmed by another sample.

SMILES	Arbovirus inh	PKD1 kinase inh	Efa HMGR inh	Hsp70 act	Wee1 stabilizer
Cc1cc(C)cc(-n2c(C)cc(/C=N/NC(=O)CN(c3c(C)cccc3C)S(C)(=O)=O)c2C)c1	-11.4	-7.9	-5.4	0.6	0.7
CCCCCCc1cc2cc(C(=O)OCC)c(=O)oc2cc1O	/	/	/	/	9.9*
CCC(=O)Nc1ccc2c(c1)nc(CN1CCCCC1)n2C	-4.8	-0.7	15.1*	-0.2	-1.9
COC(=O)C1CC(=O)c2ccsc2C1 (configuration not stated)	7.8	-15.7	-2.7	0.4	-2.5
O=[N+]([O-])c1cccc(CSc2nc3ccccc3[nH]2)c1	-2.1	-10.4	-1.3	-0.2	-1.0
COC(=O)c1cc(NC(=O)c2ccccc2F)cc(C(=O)OC)c1	12.0	-3.6	4.0	0.4	-3.3
Cc1cc(C(=O)Nc2cnc3ccccc3c2)ccc1[N+](=O)[O-]	4.0	-9.2	-2.2	0.0	9.1*
COCCn1c(SCC#N)nnc1-c1ccc(OC)cc1	0.1	3.0	12.8*	0.0	0.8
C=CCNC(=O)c1onc(CSc2ccccc2CC)c1C(=O)O	11.2	-1.4	-4.5	0.1	0.4
CCCNc1sc(S(=O)(=O)CCC)nc1S(=O)(=O)c1ccc(C)cc1	1.6	-5.2	3.3	-0.1	-2.2
O=C1NC(=S)S/C1=C\c1ccc(SCc2ccco2)o1	18.2	-5.5	12.5*	-0.3	1.4
Cc1nc2c(C)cccn2c1/C(O)=C1\C(=O)C(=O)N(CCN(C)C)C1c1ccco1 (configuration not stated)	/	/	/	/	0.4
O=C(Nc1cccs1)OCCN1CCN(Cc2ccccc2)CCC1=O	8.4	-18.4	-0.6	-0.3	-3.4
CCN(CC)CCCN=C(C)C1=C(O)c2ccccc2C1=O	/	/	/	/	-2.1
COc1cc(OC)cc(C(=O)NCCOC23CC4CC(CC(C4)C2)C3)c1	-12.3	-0.3	-10.2	-0.4	9.4*
CCN(CC)CC(=O)Nc1ccc(/C(C)=N/NC2=NCCN2)cc1	-6.3	0.4	9.7*	0.0	-1.3
CC(C)(C)NC(=O)CSc1nc2ccccc2c(=O)[nH]1	/	/	/	/	9.6*
CCOC(=O)/C(=C\c1ccccc1)C(=O)c1cc(C(C)=O)c(Nc2ccccc2)s1	-32.2	-6.9	-6.5	-0.1	-1.1
COc1ccc(NC(=O)Cc2ccccc2)cn1	2.3	1.1	-2.2	-0.1	0.2
Oc1ccc(/C=N/Nc2nc(-c3ccc(Cl)cc3)cc(C(F)(F)F)n2)cc1	-40.3	-0.5	-9.3	-0.5	10.5*
COc1ccc(Nc2cc(C)nc(N)n2)cc1	/	/	/	/	2.5
O=C(CN1N=C(c2ccccc2)CCC1=O)NCc1ccccc1	-0.7	-6.5	0.0	-0.1	1.8
Cc1csc(NC(=O)Nc2ccc(Cl)cc2)n1	3.4	14.7	0.7	-0.1	8.9*
O=C(N=C1N=C2C=CC(Br)=CN2Cc2ccccc21)c1ccc([N+](=O)[O-])cc1[N+](=O)[O-]	/	/	/	/	10.5*
CC(=O)c1cc(-c2ccccc2)n(CC(=O)Nc2cccc(C)c2)c1C	-0.9	-12.2	-7.3	-0.3	-1.3
SMILES	Arbovirus inh	PKD1 kinase inh	Efa HMGR inh	Hsp70 act	Wee1 stabilizer
CCOc1ccc2c(c1)S/C(=C\c1cccs1)C(=O)N2	/	/	/	/	9.0*
CN(Cc1ccsc1)C(=O)CCc1nnc(Cc2c[nH]c3ccccc23)o1	9.6	-0.7	-7.4	0.4	3.3
CC1CCCCN1C(=O)COc1ccc2ccc(=O)oc2c1 (configuration not stated)	-0.5	-2.8	-4.5	0.1	-0.2
O=S(=O)(c1ccccc1)N1CCCC1c1cccs1 (configuration not stated)	/	/	/	/	10.2*
Cc1ccc(C(C(=O)NC2CCCC2)N(Cc2ccco2)C(=O)CCC(=O)Nc2cc(C)on2)cc1 (configuration not stated)	2.0	6.4	-0.8	-0.1	0.5
CCCC1=NN2C(=N)/C(=C\c3cc(C)n(-c4cccc(C)c4)c3C)C(=O)N=C2S1	32.5*	-2.1	-0.1	-0.3	0.5
Cc1nn(-c2cc(C(F)(F)F)ccc2Cl)c2nc(C(F)(F)F)[nH]c(=O)c12	42.0*	-1.1	-1.7	-0.1	-1.4
O=C(/C=C/c1ccc([N+](=O)[O-])cc1)Nc1ncc([N+](=O)[O-])s1	-7.7	2.9	7.1	0.1	22.4*
COc1ccc2c(c1)CCc1c(C(=O)NCC(C)C)noc1-2	9.9	1.3	-4.4	-0.2	0.7
CC(C)(C)c1nnc(SCC(=O)c2ccccc2)n(N)c1=O	-8.8	-5.5	1.0	-0.3	0.1
COc1ccccc1N1CCN(C(=O)CN(C2CCCCC2)S(C)(=O)=O)CC1	0.1	-4.5	1.0	0.0	2.3
c1ccc(CSc2ccc(-c3ccccn3)nn2)nc1	-35.8	-1.0	-4.5	0.7	9.7*
COCn1c(-c2ccc(OC)cc2)nc2ccccc21	-5.7	-4.4	0.3	0.2	9.2*
COCc1nnc(NS(=O)(=O)c2ccc(NC(C)=O)cc2)s1	7.7	5.2	-0.1	0.1	9.9*
O=C(COCc1nc2ccccc2c(=O)[nH]1)NCC1CCCCC1	4.8	-2.3	15.3*	-0.4	0.3
CN1CCC(=NNC(=O)c2cn(-c3ccccc3)nc2-c2ccccc2)CC1	-13.9	-8.2	2.3	0.5	1.6
Cc1ccc(NC2c3ncccc3C(=O)N2C2CCCCC2)cc1C (configuration not stated)	39.6*	-1.6	-8.9	0.1	1.2
O=C(N/N=C/c1cccc(C(F)(F)F)c1)c1ccccc1O	8.9	-1.9	-1.2	0.0	-1.3
COc1cc(Cl)c(C)cc1NC(=O)COC(=O)C(NS(=O)(=O)c1ccc(Cl)cc1)C(C)O (configuration not stated)	5.3	-5.8	-4.4	-0.2	2.0
C#Cc1ccc([C@H]2C=C(C(=O)NC3CC3)O[C@@H](OCC)[C@@H]2CCCO)cc1	1.6	-10.3	-0.5	0.1	2.0
COc1ccc(N/C=C(\C(C)=O)c2ccc(OC)c(OC)c2)cc1OC	6.8	-0.1	1.5	-0.2	-1.4
O=P(Cc1ccccc1)(c1ccccc1)c1ccccc1	-4.0	-0.9	-1.1	-0.5	-2.7
CC[C@H](C)[C@@H](C(=O)N1CCNCC1)n1cc([C@@H](N)CO)nn1	2.5	0.2	-0.7	0.0	-0.2
CCCN(CCC)C(=O)CSc1nc2c(sc(=S)n2-c2ccc(OCC)cc2)c(=O)[nH]1	41.7*	0.2	-3.0	0.0	-1.2
O=[N+]([O-])c1cc(Br)cc(C=Nc2ccc3c(c2)OCO3)c1O	/	/	/	/	9.7*
SMILES	Arbovirus inh	PKD1 kinase inh	Efa HMGR inh	Hsp70 act	Wee1 stabilizer
O=c1[nH]c(CCC2CCCC2)nc2ccccc12	-0.3	-8.4	-4.4	-0.5	-1.2
CC(NC(=S)Nc1ccccc1Cl)C(c1ccccc1)N1CCOCC1 (configuration not stated)	8.9	-11.2	-4.8	-0.3	9.2*
C[C@@H]1O[C@@H](Oc2c(-c3cc(O)c(O)c(O)c3)oc3cc(O)cc(O)c3c2=O)[C@H](O)[C@H](O)[C@H]1O	8.4	24.3	5.4	0.3	-3.9
N#Cc1cc([N+](=O)[O-])ccc1NC(=O)COC(=O)CC1CCCC1	/	/	/	/	6.2
CCc1ccccc1NC(=O)c1ccc([N+](=O)[O-])s1	-20.2	1.1	0.7	-0.2	-4.2
COc1ccc(CN2CCC(CO)(Cc3ccccc3C(F)(F)F)CC2)c(F)c1	6.8	1.0	10.2*	0.1	1.4
CC1CC(C)(C)CC2(C1)NC(=O)N(CC(=O)NCCc1c[nH]c3ccccc13)C2=O (configuration not stated)	31.7*	-6.2	-3.7	-0.2	1.2
Cc1[nH][nH]c(=O)c1C(c1c(C)[nH][nH]c1=O)c1cn(Cc2ccccc2Cl)c2ccccc12	-3.7	-3.3	66.8*	-0.1	-0.2
